Laboratory results published in PubChem BioAssay (NCI).
Compounds without any hit were thinned out: in the full panel of roughly 83,000, 20% have a hit.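 For each line, cells grew in 96-well plates with the test compound present at a single concentration for 48 hours.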 A number with no mark means an inactive call. Activity calls are given as the source filed them. The calls were made as follows: active = growth percent below 10; inactive = the rest.

Assays:
Test in all cases: NCI-60 one-dose screen, 48 h (100 = growth as untreated, 0 = no growth, -100 = all killed)
Conditions in all cases: 10 µM unless noted
NCI-H23 lung = test system: NCI-H23 lung
NCI-H226 lung = test system: NCI-H226 lung
NCI-H322M lung = test system: NCI-H322M lung
HOP-62 NSCLC = test system: HOP-62 NSCLC
NCI-H460 lung = test system: NCI-H460 lung
HOP-92 NSCLC = test system: HOP-92 NSCLC
NCI-H522 lung = test system: NCI-H522 lung
A549/ATCC NSCLC = test system: A549/ATCC NSCLC
786-0 renal = test system: 786-0 renal
COLO 205 colon = test system: COLO 205 colon
DU-145 prostate = test system: DU-145 prostate
MALME-3M melanoma = test system: MALME-3M melanoma
MDA-MB-231 breast = test system: MDA-MB-231 breast
RXF 393 renal = test system: RXF 393 renal
SF-268 CNS = test system: SF-268 CNS
SF-295 CNS = test system: SF-295 CNS
SF-539 CNS = test system: SF-539 CNS
UACC-257 melanoma = test system: UACC-257 melanoma
M14 melanoma = test system: M14 melanoma

| Structure (SMILES) | growth (NCI-H23 lung) | growth (NCI-H226 lung) | growth (NCI-H322M lung) | growth (HOP-62 NSCLC) | growth (NCI-H460 lung) | growth (HOP-92 NSCLC) | growth (NCI-H522 lung) | growth (A549/ATCC NSCLC) | growth (786-0 renal) | growth (COLO 205 colon) | growth (DU-145 prostate) | growth (MALME-3M melanoma) | growth (MDA-MB-231 breast) | growth (RXF 393 renal) | growth (SF-268 CNS) | growth (SF-295 CNS) | growth (SF-539 CNS) | growth (UACC-257 melanoma) | growth (M14 melanoma) |
| --- | --- | --- | --- | --- | --- | --- | --- | --- | --- | --- | --- | --- | --- | --- | --- | --- | --- | --- | --- |
| C=C1C(=O)O[C@H]2[C@H]1CC/C(C=Nc1ccc(C(F)(F)F)cc1N)=C\CC[C@@]1(C)O[C@@H]21 | 12.4% | 42.5% | 54% | 47.6% | 15.3% | 27% | -56.6% (active) | 59.7% | 25% | -74.3% (active) | 17.4% | -13.3% (active) | -26.4% (active) | -35.5% (active) | 23.7% | 45.4% | -7.2% (active) | 13% | 5.33% (active) |
| COc1ccc2c(c1)C(=O)/C(=C/c1cccnc1)CC2 | 90.9% | 107% | 106% | 97.5% | 105% | 94.7% | 73.2% | 101% | 94.6% | 105% | 97% | 106% | 87.7% | 109% | 94.2% | 84.2% | 90.5% | 108% | 102% |
| CC(O)CN(CC(C)O)c1ccc2c(c1)Cc1cc([N+](=O)[O-])ccc1-2 (centres undefined) | 93.5% | 101% | 65.8% | 102% | 104% | 88.7% | 80% | 119% | 107% | 104% | 101% | 83.7% | 99.6% | 105% | 85.2% | 90.3% | 92.4% | 125% | 106% |
| O=[N+]([O-])c1ccc2c(c1)Cc1cc(F)ccc1-2 | 105% | 99.4% | 95.6% | 106% | 106% | 80.2% | 104% | 88.5% | 95.4% | 107% | 114% | 109% | 112% | 103% | 111% | 96.5% | 109% | 87.1% | 110% |
| Cc1cc(N2CCOCC2)nc(N[C@@H]2CCC[C@H](Nc3ccnc4cc(Cl)ccc34)C2)n1 | 62% | 34.2% | 27.2% | -15.2% (active) | 12.2% | -21.7% (active) | -26.8% (active) | 13.8% | -73% (active) | -82% (active) | 26.2% | -75.3% (active) | -53.7% (active) | -57.6% (active) | 19.1% | -66.2% (active) | -79.7% (active) | -86.4% (active) | -86.7% (active) |
| COc1ccc(CN2c3ccccc3Sc3ccccc32)c(C(F)(F)F)c1 | 43.9% | 57.7% | 49.1% | 41% | 9.92% (active) | 39.4% | -46.3% (active) | 33.2% | 41.9% | -29.1% (active) | 21% | 92.7% | 40.6% | -9.74% (active) | 56.4% | 2.22% (active) | -12.4% (active) | 53.9% | 7.59% (active) |
| COc1ccc(C2C(C#N)=C(N)Oc3n[nH]c(-c4cccs4)c32)cc1I (centres undefined) | 92.8% | 98.3% | 102% | 81.7% | 101% | 88.2% | 83.2% | 87.1% | 99.1% | 117% | 107% | 102% | 102% | 93.9% | 91.2% | 94.4% | 85.6% | 89.4% | 90% |
| CN1C(=O)C2(SCC(C(=O)NCc3ccccc3)N2C(=O)C2CCCCC2)c2ccccc21 (centres undefined) | 91% | 84.3% | 77.1% | 98.2% | 96% | 86.3% | 75.4% | 93.6% | 101% | 95.3% | 98% | 94.1% | 117% | 119% | 83.3% | 100% | 123% | 106% | 87.3% |
| CCCCC[C@H]1C/C=C2/C(=O)C=C[C@@H]2C/C=C\CCCC(=O)O1 | -17.4% (active) | -65.1% (active) | -52.7% (active) | -46.3% (active) | -1.5% (active) | -39.5% (active) | -78.4% (active) | -23.6% (active) | -76.4% (active) | -47.6% (active) | -32.4% (active) | -24.8% (active) | 7.59% (active) | -89.9% (active) | 3.72% (active) | -33.5% (active) | -71.4% (active) | -49.4% (active) | -29.3% (active) |
| COc1cc(C(=O)/C=C/c2cccnc2Nc2ccc(Cl)cc2)cc(OC)c1OC | -17.5% (active) | -82.7% (active) | 9.66% (active) | -68.6% (active) | 4.24% (active) | -54.5% (active) | -58.4% (active) | -29.2% (active) | -83.4% (active) | -81.4% (active) | -59.2% (active) | -48.1% (active) | -50.7% (active) | -85.7% (active) | -87.7% (active) | 7.32% (active) | -80.2% (active) | -63.5% (active) | -47.4% (active) |
| COc1ccc2c(c1)C(=O)/C(=C/c1ccccn1)CC2 | 74.1% | 95.8% | 99.3% | 105% | 97.8% | 84.1% | 16.5% | 95.2% | 100% | 87.7% | 26.1% | 72.7% | 69.4% | 83% | 90.8% | 78.2% | 72% | 81% | 85.4% |
| O=C1/C(=C/c2ccc(OCCCOc3ccc(Cl)cc3)cc2)N=C2SCCCN12 | 49.7% | 86.4% | 103% | 99.1% | 98.1% | 92.5% | 34.6% | 73.4% | 82.1% | 78.2% | 94.5% | 122% | 77.3% | 110% | 100% | 66.7% | 97% | 102% | 95.9% |
| NC(=NC1C2CC3CC(C2)CC1C3)Nc1ccc(I)cc1 (centres undefined) | 15.4% | 84.7% | 15.7% | 12.9% | 55.2% | 31.1% | 42.4% | 26.1% | 61% | -70.3% (active) | 20.4% | -17% (active) | 41.8% | 85.8% | 40.7% | 10.7% | 32% | 0.379% (active) | 2.98% (active) |
| O=C1/C(=C/c2ccccc2O)N=C2SCCCN12 | 80.9% | 97.2% | 97.5% | 88.4% | 103% | 80.9% | 79.7% | 101% | 98.8% | 99.9% | 103% | 95.1% | 78.8% | 112% | 99.5% | 98.6% | 95.4% | 103% | 102% |
| O=c1oc2c(C(F)(F)F)cccc2cc1-c1csc(Nc2ccc(OCCF)cc2)n1 | 24.2% | 17.3% | 31% | 22.5% | 4.07% (active) | 27.4% | -42.9% (active) | 18.1% | 9.77% (active) | -71.8% (active) | 2.54% (active) | 66.2% | 9.58% (active) | 22.5% | 23.3% | 4.4% (active) | -28.6% (active) | 55.2% | 4.98% (active) |
| CCOc1ccc(C(C)=O)cc1NC(=O)c1cccc(-c2nnn(CC)n2)c1 | 42.6% | 59% | 49.1% | 36.8% | 12.1% | 42.5% | -38.3% (active) | 45% | 35.5% | -3.73% (active) | 16.7% | 47.2% | 47.9% | -1.89% (active) | 59% | 7.49% (active) | -16.7% (active) | 57.1% | 9.12% (active) |
